From ChEMBL document CHEMBL3988442, “University of Dundee, Small-Polar-MMV Screening Library” (2021) come the findings set out here.

The test concerns the target T1, Methionyl-tRNA synthetase, putative (Leishmania donovani (strain BPK282A1)) (UniProt E9BF75).
T1 sequence (whole entry): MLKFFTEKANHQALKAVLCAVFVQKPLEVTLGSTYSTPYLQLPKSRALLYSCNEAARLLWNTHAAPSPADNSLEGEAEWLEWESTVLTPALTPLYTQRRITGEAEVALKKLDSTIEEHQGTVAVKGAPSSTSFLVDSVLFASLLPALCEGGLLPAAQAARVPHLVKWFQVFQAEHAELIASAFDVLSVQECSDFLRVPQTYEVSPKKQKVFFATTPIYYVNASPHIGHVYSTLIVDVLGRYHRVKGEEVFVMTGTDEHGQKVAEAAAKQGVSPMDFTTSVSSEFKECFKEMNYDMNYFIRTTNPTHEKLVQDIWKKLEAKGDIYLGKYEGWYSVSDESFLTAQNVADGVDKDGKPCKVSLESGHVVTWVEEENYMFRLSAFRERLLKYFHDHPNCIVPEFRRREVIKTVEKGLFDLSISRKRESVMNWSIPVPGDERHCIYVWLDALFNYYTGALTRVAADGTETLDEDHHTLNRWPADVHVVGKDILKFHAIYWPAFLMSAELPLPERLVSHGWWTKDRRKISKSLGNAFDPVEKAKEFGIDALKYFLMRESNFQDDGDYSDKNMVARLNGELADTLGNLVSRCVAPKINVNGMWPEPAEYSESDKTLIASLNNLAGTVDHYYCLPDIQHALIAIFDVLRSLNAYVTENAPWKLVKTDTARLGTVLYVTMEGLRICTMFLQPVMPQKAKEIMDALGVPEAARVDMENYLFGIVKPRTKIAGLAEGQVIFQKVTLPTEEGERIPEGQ
Kind of test: Leishmania donovani Methionine tRNA synthetase (LdMetRS):v7. Dose response assay. It is filed as functional. On the set-up: conc 80 nM, time 150 minutes.

For `Cc1cc2c(N3CCCCC3)nc(-c3cccnc3)nc2s1`, the PXC50 is, setting by setting: (MAX_EFFECT 30.15075377) less than 4; (MAX_EFFECT 37.1007371) less than 4.

For the compound `Cc1sc2nc(CN3CCCC3)nc(NC3CCCC3)c2c1C`, the PXC50 is less than 4 (MAX_EFFECT 34.69387755) and less than 4 (MAX_EFFECT 40.15151515).

In the case of `CCN(CCO)c1nc(-c2ccsc2)nc2sc3c(c12)CCCC3`, the PXC50 runs as follows: (MAX_EFFECT 43.2) less than 4; (MAX_EFFECT 48.67724868) less than 4.

As to `Cc1nc(NCCC(=O)NC(C)C)c2c3c(sc2n1)CCC3`, the PXC50 is, setting by setting: (MAX_EFFECT -1.058201058) less than 4; (MAX_EFFECT -2.133333333) less than 4.

In the case of `CC(C)C[C@H](N)COc1ccccc1N1CCCC1=O`, the PXC50 is, setting by setting: (MAX_EFFECT 8.074534161) less than 4; (MAX_EFFECT 13.85927505) less than 4.

`O=C(NCC1CCCCN1C(=O)c1cccc2ccccc12)c1ccccc1` (stereo not given) had a PXC50 (BOTTOM 0.770786067, HILLSLOPE 2.128077678, MAX_EFFECT 96.73659674, TOP 102.5562093) of 4.68 and a PXC50 (BOTTOM 1.426381969, HILLSLOPE 1.713383958, MAX_EFFECT 97.20930233, TOP 108.6916663) of 4.55.

As for `Nc1noc2ccc(-c3cnc4ccc(NCCN5CCS(=O)(=O)CC5)nn34)cc12`, the PXC50 was less than 4 (MAX_EFFECT 6.106870229) and less than 4 (MAX_EFFECT 10.52631579).

`CC(C)C[C@@H](COc1cccc(F)c1Oc1ccc(Cl)cc1)N(C)C`: the PXC50 reads like this: (MAX_EFFECT 6.418219462) less than 4; (MAX_EFFECT 11.30063966) less than 4.

Turning to `COCC(C)NC(=O)c1ccc2ccc(N3CCN(S(C)(=O)=O)CC3)n2c1` (stereo not given), the PXC50 is, setting by setting: (BOTTOM 3.011130377, HILLSLOPE 1.725207909, MAX_EFFECT 55.66037736, TOP 58.49588417) 4.74; (MAX_EFFECT 48.85844749) less than 4.

Turning to `CCC(CO)Nc1nc(CSc2ccccc2)nc2sc(C)c(C)c12` (stereo not given), the PXC50 by setting is: (MAX_EFFECT 23.49726776) less than 4; (MAX_EFFECT 24.06417112) less than 4.

`Cc1cc2c(N3CCN(C)CC3)nc(-c3cccnc3)nc2s1`: the PXC50 was less than 4 (MAX_EFFECT 6.010928962) and less than 4 (MAX_EFFECT 7.486631016).

Consider `CS(=O)(=O)N1CCN(c2ccc3cnc(C(=O)NC4CCCC4)cn23)CC1`, for which the PXC50 is less than 4 (MAX_EFFECT 8.333333333) and less than 4 (MAX_EFFECT 13.54166667).

As for `Cn1cc(CN2CCC(F)(F)C3(CCN(c4cccnc4)C3)C2)cn1` (stereo not given), the PXC50 is less than 4 (MAX_EFFECT 3.888888889) and less than 4 (MAX_EFFECT 8.450704225).

Consider `COCCN1CCN(c2ccc3ccc(C(=O)NC4CC4)cn23)CC1`, for which the PXC50 runs as follows: (MAX_EFFECT 43.53741497) less than 4; (MAX_EFFECT 48.22429907) less than 4.

In the case of `CS(=O)(=O)N1CCN(c2cnc3ncc(C(=O)NC4CCCC4)cn23)CC1`, the PXC50 is, setting by setting: (MAX_EFFECT 3.624733475) less than 4; (MAX_EFFECT 4.761904762) less than 4.

`Cc1sc2nc(CCN)nc(N(C)CCCC3CCCO3)c2c1C` (stereo not given): the PXC50 is less than 4 (MAX_EFFECT 15.90909091) and less than 4 (MAX_EFFECT 18.36734694).

For the compound `CN(C)C(=O)N1CCN(c2ccc3ccc(C(=O)NC4CC4)cn23)CC1`, the PXC50 reads like this: (BOTTOM 3.433705082, HILLSLOPE 1.394575879, MAX_EFFECT 54.57943925, TOP 100.0) 4.05; (MAX_EFFECT 48.07256236) less than 4.

Regarding `Cc1nc(N2CCN(c3ccccc3O)CC2)c2c3c(sc2n1)CCC3`, the PXC50 is, setting by setting: (BOTTOM -0.0879, HILLSLOPE 1.043556985, MAX_EFFECT 58.82352941, TOP 100.0) 4.16; (BOTTOM -4.305210646, HILLSLOPE 1.068745934, MAX_EFFECT 61.20218579, TOP 100.0) 4.17.

As to `CCNC(=O)C1CCCN(c2nc(C)nc3sc4c(c23)CCC4)C1` (stereo not given), the PXC50 was less than 4 (MAX_EFFECT 7.25388601) and less than 4 (MAX_EFFECT 9.574468085).

On to `O=C(NCC1(O)CCC(F)(F)CC1)c1cc(=O)c2cc(O)ccc2o1`, for which the PXC50 reads like this: (MAX_EFFECT 6.858054226) less than 4; (MAX_EFFECT 7.869481766) less than 4.

Consider `Cc1nc(N2CCC(N)C2)c2ccsc2n1` (stereo not given), for which the PXC50 runs as follows: (MAX_EFFECT 4.663212435) less than 4; (MAX_EFFECT 6.914893617) less than 4.

As for `CCc1cc2c(NC(CC(C)C)C(=O)O)nc(C)nc2s1` (stereo not given), the PXC50 is, setting by setting: (MAX_EFFECT 8.0) less than 4; (MAX_EFFECT 13.22751323) less than 4.

Turning to `CC(O)CNc1nc(CN2CCCCC2)nc2sc3c(c12)CCCC3` (stereo not given), the PXC50 by setting is: (MAX_EFFECT 8.108108108) less than 4; (MAX_EFFECT 9.547738693) less than 4.

In the case of `OCc1ccc(Cl)cc1Cl`, the PXC50 reads like this: (MAX_EFFECT 13.11787072) less than 3; (MAX_EFFECT 18.35853132) less than 3.

Consider `Cc1nc(NCC(C)(C)O)c2c3c(sc2n1)CCCC3`, for which the PXC50 runs as follows: (MAX_EFFECT 11.84210526) less than 4; (MAX_EFFECT 12.5) less than 4.

In the case of `CNS(=O)(=O)c1cc(C(C)C)c(Br)cc1C(C)C`, the PXC50 is less than 4 (MAX_EFFECT 9.649122807) and less than 4 (MAX_EFFECT 14.58333333).

For the compound `Cc1nc(NCCN2CCNC2=O)c2ccsc2n1`, the PXC50 is less than 4 (MAX_EFFECT 8.533333333) and less than 4 (MAX_EFFECT 11.11111111).

Consider `Cc1nc2c(-c3nc(-c4ccccc4N)n[nH]3)cccn2c1C`, for which the PXC50 was less than 4 (MAX_EFFECT 15.34883721) and less than 4 (MAX_EFFECT 20.27972028).

With `O=C(C1CCC1)N1CCC(c2ncc3c(n2)CCNC3)CC1`, the PXC50 is, setting by setting: (MAX_EFFECT 30.83900227) less than 4; (MAX_EFFECT 33.27102804) less than 4.

In the case of `CN(C)C(=O)N1CCN(c2ccc3ncc(-c4ccc5onc(N)c5c4)n3n2)CC1`, the PXC50 is less than 4 (MAX_EFFECT 21.88295165) and less than 4 (MAX_EFFECT 25.43859649).
